Compound activity deposited in PubChem by National Center for Advancing Translational Sciences (NCATS).
Rab9 promoter act: activates the Rab9 promoter. Potency, µM (series often up to 9.22 µM), for inactives: at the top dose activation, negative = inhibition, usual class: activators. Huh7 Rab9 promoter-luciferase reporter, luminescence, 24 h. 2.8% of 320,000 active; note: % of control where 0% means no effect; nearly all actives have a fitted effect of over 60% in size
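Quantitative HTS format; Huh7 Rab9-luciferase reporter cells (1500/well) receive compound 2 h post-plating, incubate 24 h at 37 °C, then get luciferase reagent for 10 min before luminescence reading.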
SMN2 splice enh: enhancers of SMN2 splice variant expression. HEK293 SMN2-luciferase splicing reporter, luminescence, 30-36 h. Potency, µM (series often up to 46.1 µM), for the others: top-dose activity change, positive = activation, usual class: activators. 2.8% of 210,000 active. AID 1458; note: % of control where 0% means no effect; nearly all actives have a fitted effect of over 55% in size
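HEK293 cells carry an SMN2 minigene-luciferase reporter in which exon 7 inclusion puts luciferase in frame. Cells were seeded at 2000 cells/well, attached for 10-12 hours, then exposed to compounds for 30-36 hours at 37C before ONE-Glo luminescence.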
ELG1 DNA repair: inhibitors of ELG1-dependent DNA repair in HEK293T cells; HEK293T ELG1-luciferase reporter, luminescence, 16 h; DNA damage induced by 5-fluorouridine; 2.3% of 330,000 active; Potency, µM (highest dose often 46.1 µM), for inactives: top-dose activity change, negative = inhibition, hits mostly inhibitors; AID 504467; note: % is set by controls: 0 for no effect and ±100 for the full control effect; nearly all actives have a fitted effect of over 55% in size
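Luminescence from the luciferase reporter, measured 30 min after ONE-Glo reagent at room temperature, was the read-out. Beforehand, 2,000 cells per well were exposed for 16 hr at 37 °C to 5-fluorouridine together with compound or vehicle.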
ELG1 genotoxic: induces genotoxicity in HEK293T cells with luciferase-tagged ELG1 | HEK293T ELG1-luciferase reporter, luminescence, 16 h | Potency, µM (titrated, usually from 46 µM), for the others: at the top dose activity change, positive = activation, actives largely listed as activators | 1.3% of 330,000 active | AID 504466; note: % of control where 0% means no effect; nearly all actives have a fitted effect of over 60% in size
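ELG1-luciferase HEK293T cells, 2,000/well; compound pinned in; 16 hr, 37 °C, 5% CO2; ONE-Glo, 30 min RT; luminescence on CCD imager.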
FLuc modulator: firefly luciferase modulation, counter-screen for miR-21 project. purified FLuc, Km substrates, luminescence inhibition. Potency, µM (series often up to 57.5 µM), for inactives: top-dose activity change, negative = inhibition, actives largely listed as inhibitors. 6.9% of 360,000 active;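 note: plate controls were vehicle for no effect and reference inhibitor for full effect; nearly all actives have a fitted effect of over 55% in size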
Target sequence (P08659 whole entry, looked up): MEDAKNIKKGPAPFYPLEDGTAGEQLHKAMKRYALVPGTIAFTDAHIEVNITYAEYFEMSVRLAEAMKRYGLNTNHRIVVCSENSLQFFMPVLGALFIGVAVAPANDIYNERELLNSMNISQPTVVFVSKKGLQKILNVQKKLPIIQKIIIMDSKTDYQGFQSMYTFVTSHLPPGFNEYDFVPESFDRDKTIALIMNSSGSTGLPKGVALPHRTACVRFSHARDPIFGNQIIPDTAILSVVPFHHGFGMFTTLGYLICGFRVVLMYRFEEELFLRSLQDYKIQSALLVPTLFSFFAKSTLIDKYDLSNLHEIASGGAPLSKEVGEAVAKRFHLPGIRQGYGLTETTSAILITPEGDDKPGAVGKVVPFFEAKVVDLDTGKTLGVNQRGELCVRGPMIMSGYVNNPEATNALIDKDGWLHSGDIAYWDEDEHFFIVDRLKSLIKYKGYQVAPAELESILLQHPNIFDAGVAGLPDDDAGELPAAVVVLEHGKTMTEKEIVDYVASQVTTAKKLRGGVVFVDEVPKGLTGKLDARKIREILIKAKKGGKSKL
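Biochemical qHTS of compounds, final roughly 60 µM downward over six points, against 10 nM purified firefly luciferase using Km concentrations of substrates (10 uM D-luciferin, 10 uM ATP) in Tris acetate pH 7.5 buffer; luminescence output.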
NPC1 promoter act: NPC1 promoter activation; Huh7 NPC1 promoter luciferase reporter, 24 h; Potency, µM (highest dose often 9.22 µM), for inactives: at the highest dose activation, usual class: activators; 2.4% of 320,000 active; AID 485313; note: % of control where 0% means no effect; nearly all actives have a fitted effect of over 60% in size
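Compounds in DMSO were transferred onto Huh7 NPC1-luciferase reporter cells pre-incubated 2 h; after 24 h at 37 °C, Amplite reagent was dispensed and luminescence recorded 10 min later.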
The depositor's hits bear a star; ? = inconclusive; / = no result shown; [ ] = another dose, or the depositor's remark. Hits are enriched below; roughly 9.2% of the tested compounds scored in any of these assays. Calls come from the whole dose curve; as a rule, active = well fitted curve in the direction sought with a large enough effect; inconclusive = small, poorly fitted or top-dose-only effect, or another doubt; inactive = no such curve, though single readings can be large; an effect the other way counts as inactive or inconclusive. Potency is the fitted concentration of half-maximal effect.

SMILES | Rab9 promoter act | SMN2 splice enh | ELG1 DNA repair | ELG1 genotoxic | FLuc modulator | NPC1 promoter act
O=C(Nc1ccc2c(c1)OCCO2)N1CCN(Cc2ccccc2)CC1 | ? | 18% | ? | 2% | 13µM* | ?
COc1ccc(CCNC(=S)N2CCN(S(=O)(=O)c3ccc(C)cc3)CC2)cc1 | -5% | / | 16% | 0% | 0% | 2%
CCOc1ccc(/C=C2\SC(=S)N(N3C(=O)C4CC4C3=O)C2=O)cc1 (stereo not given) | 0% | 5% | -1% | 1% | ? | -2%
COc1cc(OC)c(C(=O)O/N=C(\N)c2ccccn2)cc1OC | 14% | / | 12% | 4% | -4% | 10%
C#CCSc1nncn1C(=O)/C=C/c1ccccc1 | 0% | -6% | ? | 1% | 19µM* | -4%
COc1ccc(CCNc2ncnc3c2cnn3-c2cccc(Cl)c2)cc1 | / | / | / | / | -3% | /
COc1ccc(Cc2nc(-c3ccc(-n4cccc4)cc3)no2)cc1OC | -19% | -102% | ? | 13µM* | 4% | -3%
CCCCCCCOc1ccc(-c2ccc(C#N)cn2)cc1 | -4% | -16% | 0% | -2% | 3% | -4%
CC1CCC2(CC1)NC(=O)N(CC(=O)N1c3ccccc3CC1C)C2=O (stereo not given) | / | / | 0% | 2% | / | /
Clc1cccc(OCc2nc(-c3ccncc3)no2)c1 | 23% | 15% | ? | 11% | -19% | 7%
CC(OC(=O)c1nc(Cl)ccc1Cl)C(=O)c1ccccc1 (stereo not given) | -3% | / | 11% | -4% | 3% | -2%
N=C1/C(=C\c2ccc(SCc3ccco3)o2)C(=O)N=C2SC=NN12 | 22% | 1% | 18% | 6% | 8.5µM* | -1%
Cc1cc(NS(=O)(=O)c2ccc(NC(=O)/C=C/c3cccc(Cl)c3)cc2)no1 | 10% | / | 3% | 3% | ? | -3%
C[C@@H](C(=O)Nc1ccc2ccccc2c1)[C@@H]1C[C@@]1(C)[C@@H](NS(=O)(=O)c1ccc(-c2ccccc2)cc1)c1ccccc1 | / | -5% | / | / | / | /
CC(=O)Oc1ccc(C2=NN(c3ccccc3)C(c3ccccc3)C2)cc1 (stereo not given) | 0% | / | -6% | 3% | ? | 0%
CCOC(=O)c1oc2ccc3c(c2c1C)C(=O)CC1(CCN(C(=O)OCC)CC1)O3 | -5% | -47% | 21µM* | -15% | 1% | 2%
O=C(O)Cc1ccc(NC2(c3ccccc3)C(=O)c3ccccc3C2=O)cc1 | / | / | / | / | -11% | /
Cc1ccc(C(=O)Nc2ccc3c(c2)OCO3)cc1Cl | 2.5µM* | / | ? | 4.6µM* | 2.4µM* | 0.89µM*
Cc1cccc(C)c1NC(=O)COC(=O)c1cccc2c1C(=O)c1ccccc1C2=O | -2% | 13% | 12µM* | 2% | 0% | -2%
OCCNc1nc(Nc2ccc(Br)cc2)nc2ccccc12 | 0% | -19% | ? | -8% | 17µM* | -7%
CCC(C)c1ccc(NC(=O)Nc2cnccn2)cc1 (stereo not given) | ? | / | ? | ? | 6.7µM* | -6%
Clc1ccc(/C=N/Nc2ncnc3nc[nH]c23)cc1 | ? | / | ? | 16µM* | 17µM* | ?
c1ccc(-n2ncc3c(NCc4cccs4)ncnc32)cc1 | 2µM* | 11µM* | ? | 10µM* | 12µM* | 3.5µM*
COc1cccc(Cn2c(=O)cnc3cnc(Oc4cccc(Cl)c4)nc32)c1 | / | -23% | / | / | / | /
COc1ccc(S(=O)(=O)N(C)Cc2ccc3c(c2)OCCO3)cc1 | -2% | / | 11% | 3% | 0% | -1%
SMILES | Rab9 promoter act | SMN2 splice enh | ELG1 DNA repair | ELG1 genotoxic | FLuc modulator | NPC1 promoter act
O=C(Nc1nc2ccccc2[nH]1)c1ccc(Cl)c([N+](=O)[O-])c1 | -1% | 13µM* | ? | ? | ? | -3%
COc1cc(C(=O)Oc2ccc(/C=N/NC(=O)c3ccncc3)cc2)cc(OC)c1OC | -1% | / | 6% | -3% | 5% | -15%
O=C(CSc1cn(CCNC(=O)c2ccc3ccccc3c2)c2ccccc12)NCc1ccco1 | 0% | -95% | 23µM* | ? | -13% | 1%
COc1ccc(Nc2cc(C)c3c(O)cccc3n2)cc1 | 20% | / | ? | 4% | 21µM* | 7%
COc1ccc2c(c1)c1ncn(Cc3ccco3)c(=O)c1n2C | 1% | -7% | 16µM* | -7% | ? | 6%
O=C(Nc1cccc(OCC(=O)N2CCOCC2)c1)c1cccc(Cl)c1 | 0% | / | -7% | -4% | -17% | 0%
COc1ccc(-c2cc(C(=O)N3CCN(c4ccccc4F)CC3)c3ccccc3n2)c(OC)c1 | -1% | / | 5.8µM* | -14% | -3% | -7%
CC(C)Cn1c(N)c(C(=O)COC(=O)C2Cc3ccccc3CN2S(C)(=O)=O)c(=O)n(C)c1=O (stereo not given) | -13% | / | 9.2µM* | -7% | 4% | -14%
Cn1c(=O)c2c(nc(N/N=C/c3cccnc3)n2Cc2ccccc2)n(C)c1=O | 1% | / | ? | -1% | 1% | 1%
COc1cccc2[nH]c3c(N4CCCC(C)C4)ncnc3c12 (stereo not given) | 28% | 4% | 10% | -2% | 5.4µM* | 15%
Cc1cc(C)n(-c2nc(NC(C)C)nc(NC(C)C)n2)n1 | -2% | -14% | 2.9µM* | -5% | 4% | 0%
CCOc1ccccc1N1CCN(C(=O)c2cc(-c3cc(OC)ccc3OC)nc3ccccc23)CC1 | 2% | / | 6.5µM* | -22% | -16% | -3%
COc1ccc(N=c2scc(C)n2CCCN2CCCC2=O)cc1 | 14% | -1% | -5% | 2% | 6% | -3%
Cc1cccc(CN2C(=O)c3ccccc3S(=O)(=O)c3ccc(C(=O)OCC4CCCO4)cc32)c1 (stereo not given) | / | / | / | / | 3% | /
CCOc1ccc2nc(COC(=O)c3cccc([N+](=O)[O-])c3)c(C(C)=O)[n+]([O-])c2c1 | 0% | / | 12% | 1% | -2% | -5%
COc1ccc(-c2nc3c(n2O)CCCC3=O)cc1OC | -4% | -5% | 0% | 0% | 0% | 1%
Cc1ccc(NC(=O)C2C3CCCCC32)cc1[N+](=O)[O-] (stereo not given) | ? | / | ? | ? | 12µM* | ?
Cc1cc2ccc3ccccc3c2cc1CN(C)C | 24% | / | ? | 6% | 7.6µM* | 10%
Cc1cccc(NC(=O)c2cc(-c3ccc4c(c3)OCCO4)on2)c1 | / | / | / | / | 0.19µM* | /
C/C(=N\OC(=O)c1ccccc1)c1cc(-c2ccc(Cl)cc2)no1 | 3.2µM* | ? | ? | ? | -1% | 2.8µM*
CS(=O)(=O)c1ccc2c(c1)sc1nc(=O)c(/C=C3/C=CC(=O)C(O)=C3)c(N)n12 | 1% | / | ? | ? | 4.8µM* | 20%
Cc1c(C(=O)N2CCCC2)oc2ccc(Br)cc12 | 3% | / | ? | 25% | ? | 5%
CCN(CC)S(=O)(=O)c1ccc(N2CCOCC2)c(NC(=O)COc2ccccc2C#N)c1 | 22% | 5% | 9.2µM* | -11% | -4% | 0%
COCC(C)NC(=O)c1cc2c(ccc3ccccc32)oc1=O (stereo not given) | 5% | / | 18% | 5% | ? | 0%
CCOC(=O)C1CCCN(C(=O)c2cc(-c3ccco3)nc3ccccc23)C1 (stereo not given) | / | / | 7% | 2% | / | /
